Source: PubChem BioAssay (National Center for Advancing Translational Sciences (NCATS))
KB-3-1 cytotox: KB-3-1 parental cell cytotoxicity; KB-3-1 viability, CellTiter-Glo ATP luminescence, 72 h; Potency, µM (top dose mostly 46.1 µM), hits mostly cytotoxic; 400,000 tested, 1.4% active; note: % is set by controls: 0 for no effect and ±100 for the full control effect; nearly all actives have a fitted effect of over 60% in size
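Screening of KB-3-1 cells (DMEM, 10% FBS, phenol-red free) ran from lowest to highest compound concentration; after 72 h at 37 °C viability was read luminescently and curves fitted.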
MCF10A rereplic: DNA re-replication induction in MCF 10a cells | MCF 10A DNA re-replication, Hoechst nuclear intensity, 48 h | AID 624296 | Potency, µM (highest dose often 46.1 µM), without a hit: at the highest dose activity, positive = re-replication, hits mostly activators | 350,000 tested, 2.9% active; note: % of control where 0% means no effect; nearly all actives have a fitted effect of over 50% in size
SW480 rereplic: induces DNA re-replication in SW480 colon adenocarcinoma cells; SW480 DNA re-replication, Hoechst DNA content imaging, 48 h; Potency, µM (highest dose often 46.1 µM), inactives show at the top dose re-replication activation, usual class: activators; 340,000 tested, 1.8% active; note: % of control where 0% means no effect; nearly all actives have a fitted effect of over 55% in size
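Per well, 250 cells were exposed to pinned compound for 48 hr. Nuclear DNA was visualised with Hoechst (40 min, 37 C) and total object intensity recorded by fluorescence scanning.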
PINK1 modulator: PINK1 expression modulation; PINK1 immunofluorescence, high-content cytometry, 24 h; Potency, µM (top dose mostly 76.6 µM), for inactives: top-dose activation (PINK1 increase), actives largely listed as activators; AID 624263; 410,000 tested, 0.2% active; active = well fitted activation curve with a large enough effect; inconclusive = small, poorly fitted or top-dose-only effect; cell line not stated here; note: % of control where 0% means no effect; nearly all actives have a fitted effect of over 65% in size
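A stable cell line was treated with compounds at 5 concentrations for 24 hours, with CCCP as control. PINK1 levels and mitochondrial localization were measured by immunofluorescence with mitochondrial, cell and nuclear markers after fixation, read by laser-scanning cytometry.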
KB-V1 cytotox: KB-V1 MDR subline cytotoxicity; KB-V1 MDR cells viability, CellTiter-Glo, 72 h; Potency, µM (titrated, usually from 46.1 µM), usual class: cytotoxic; 400,000 tested, 3.4% active; note: % is set by controls: 0 for no effect and ±100 for the full control effect; nearly all actives have a fitted effect of over 60% in size
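Cytotoxicity toward P-gp-expressing KB-V1 cells was determined as loss of CellTiter-Glo luminescence after 72 h at 37 degrees C. Compounds were tested in quantitative HTS format across a concentration range, with curves fitted to normalized data.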
* marks the source's active call; other numbers are inactive results; i = inactive; ? = inconclusive; / = no result shown; [ ] = dose if it differs, or a comment. The list is not random: actives were taken first. Their share in the collection is about 6.7%. Unless noted, calls come from the whole dose curve; as a rule, active = well fitted curve in the direction sought with a large enough effect; inconclusive = small, poorly fitted or top-dose-only effect, or another doubt; inactive = no such curve, though single readings can be large; an effect the other way counts as inactive or inconclusive. Potency is the fitted concentration of half-maximal effect.

SMILES	KB-3-1 cytotox	MCF10A rereplic	SW480 rereplic	PINK1 modulator	KB-V1 cytotox
C=CC[C@H](CC(=O)NCCO)C(=O)N[C@H](COC(=O)[C@H](CC=C)CC(=O)OC(C)(C)C)Cc1c[nH]c2ccccc12	i	?	9.5%	1.2%	i
COC(=O)c1ccc(COc2ccccc2OC)o1	i	-6.8%	-6.1%	1.9%	i
COc1ccccc1-n1c(CCC(=O)O)ccc1-c1ccccc1	i	0.1%	-9.9%	0.0%	?
COc1ccc(C)cc1-n1nnnc1SCC(=O)Nc1cccnc1Cl	i	-3.1%	4.9%	-1.8%	13µM*
O=C1N[C@@H](c2ccccc2)COC(=O)[C@H](Cc2ccc(F)cc2)CC/C=C/C[C@@H]1CC(=O)N(CCO)Cc1ccccc1	?	?	21.6%	1.4%	?
CCn1c(SCC(=O)Nc2oc(-c3ccccc3)c(-c3ccccc3)c2C#N)nnc1-c1ccncc1	i	23.1µM*	9.3%	0.5%	i
COCCNC(=O)c1ccc(-n2c(SCc3cc(F)ccc3F)nc3ccccc3c2=O)cc1	?	-0.9%	-3.4%	2.8%	5.8µM*
O=C1c2ccccc2NC(c2ccccc2O)N1Cc1ccco1 (centres undefined)	i	/	/	0.9%	i
O=C1CN(C(=O)c2ccccc2)c2ccccc2N1	i	-1.0%	-8.4%	-1.6%	i
CN(Cc1ccccn1)C(=O)C1CCC(=O)N(Cc2cccc(C(F)(F)F)c2)C1 (centres undefined)	i	-1.3%	-20.3%	1.8%	i
Cc1ccc(Cn2ncc3c(N4CCN(c5ccc(C)cc5)CC4)ncnc32)cc1	i	24.0%	2.0%	5.2%	?
Cc1sc2nc(-c3ccccc3)[nH]c(=O)c2c1-c1ccccc1	/	4.7%	-4.1%	/	/
COc1ccc(NC(=O)CNC(=O)C23CC4CC(CC(C4)C2)C3)c(OC)c1	i	-22.3%	4.61µM*	3.7%	i
CSc1nc(NCc2ccccc2)c2c3c(sc2n1)CN(C)CC3	i	23.1µM*	0.8%	15.8%[38.3 µM]	?
O=C(c1ccc(Cl)cc1)c1cc([N+](=O)[O-])ccc1N1CCOCC1	?	?	0.651µM*	2.1%	1.84µM*
COc1ccc(CCNc2oc(Cc3cccc4ccccc34)nc2C#N)cc1OC	?	5.5%	0.6%	-0.6%	18.4µM*
COc1cc2c(cc1OC)C(C)N(C(=O)c1c(C)noc1C)CC2 (centres undefined)	?	9.2µM*	?	7.8%	?
CCOc1ccccc1OCCCC(=O)N1CCN(S(=O)(=O)c2cccc(F)c2)CC1	i	13.4%	0.9%	-0.8%	6.51µM*
CC1=C(C(=O)OCc2ccccc2)C(c2cccc([N+](=O)[O-])c2)NC(=O)N1 (centres undefined)	i	2.4%	-10.2%	1.0%	i
COc1cc(/C=N/NC(=O)CCn2c3ccccc3c3ccccc32)cc(OC)c1OC	i	0.6%	4.8%	1.0%	4.61µM*
COc1ccc(N2C(=O)[C@@H]3C[C@H]2CN3Cc2cccn2-c2ccccn2)cc1Cl	/	/	/	-0.5%	/
N#CCCN(C(=O)CCl)c1cccc(Cl)c1	20.6µM*	?	2.59µM*	-1.4%	?
COc1ccc(-c2c(C)c3ccc(O)cc3oc2=O)cc1	i	18.9%	-14.9%	-1.0%	i
Cc1ccc(C2=NN(CCC(=O)NCCc3cccc(C)c3)C(=O)CC2)cc1	/	/	/	-0.6%	/
CC(C)c1ccc(S(=O)(=O)N2CCN(C(C)C(=O)N3CCCC3)CC2)cc1 (centres undefined)	i	2.2%	0.3%	-1.1%	25.9µM*
SMILES	KB-3-1 cytotox	MCF10A rereplic	SW480 rereplic	PINK1 modulator	KB-V1 cytotox
COc1ccc(-c2ccc(C(=O)Nc3cc(OC)c(OC)c(OC)c3)c3occc23)c(C)c1	?	/	/	8.2%	6.51µM*
COc1cccc(CN2CCCC(c3nc(-c4ccncc4)ncc3-c3ccccc3C)C2)c1O (centres undefined)	/	/	/	0.0%	/
CCOC(=O)C1=NN(c2ccccc2)C2=NC(C)=C(C(=O)OC)C(c3ccc(C)cc3)N12 (centres undefined)	i	1.9%	0.0%	2.8%	14.6µM*
N#CCCn1cc(/C=N/O)c(-c2ccc(-c3ccccc3)cc2)n1	?	13µM*	?	1.4%	i
CCCCN1CC(c2nc3ccccc3n2CCCCOc2c(C)cccc2C)CC1=O (centres undefined)	?	/	/	20.6%	?
CCCC1CCc2c(sc(N)c2C(N)=O)C1 (centres undefined)	i	?	0.2%	-0.8%	16.4µM*
